Experimental data as given in article PMC9911399, “Two distinct binding modes provide the RNA-binding protein RbFox with extraordinary sequence specificity”.
Positions count from the first letter of the chain named. Whole data set: some 16,000 sequences, median “ka relative to ugcaugu” near 0.0091, cut for the highest 2% near 0.032. The entries come from a sample that favours the highest values as a whole.

T1: RBFOX1 RRM (Homo sapiens, UniProt Q9NWB1 109-208)
T1 sequence: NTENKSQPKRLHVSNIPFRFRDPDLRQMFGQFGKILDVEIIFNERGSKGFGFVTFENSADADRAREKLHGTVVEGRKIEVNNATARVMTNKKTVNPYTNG

B1: UUCCAAA (DNA:RNA)
RNA: GGGAGACCGGAAUUCAGAUUGUCCUUCCAAAUUAAAUCCCGUCGUAGCCACCA
DNA 1: CAATCTGAATTCCGGTCTCCC
DNA 2: TGGTGGCTACGACGGGATT
B2: GACAUUG (DNA:RNA)
RNA: B1 RNA with U25G, U26A, C28A, A29U, A30U, A31G
DNA 1: CAATCTGAATTCCGGTCTCCC
DNA 2: TGGTGGCTACGACGGGATT
B3: GCUAGUA (DNA:RNA)
RNA: B1 RNA with U25G, U26C, C27U, C28A, A29G, A30U
DNA 1: CAATCTGAATTCCGGTCTCCC
DNA 2: TGGTGGCTACGACGGGATT
B4: GCAAACC (DNA:RNA)
RNA: B1 RNA with U25G, U26C, C27A, C28A, A30C, A31C
DNA 1: CAATCTGAATTCCGGTCTCCC
DNA 2: TGGTGGCTACGACGGGATT
B5: GCGUGGG (DNA:RNA)
RNA: GGGAGACCGGAAUUCAGAUUGUCCGCGUGGGUUAAAUCCCGUCGUAGCCACCA
DNA 1: CAATCTGAATTCCGGTCTCCC
DNA 2: TGGTGGCTACGACGGGATT
B6: AGAAUCG (DNA:RNA)
RNA: B5 RNA with G25A, C26G, G27A, U28A, G29U, G30C
DNA 1: CAATCTGAATTCCGGTCTCCC
DNA 2: TGGTGGCTACGACGGGATT
B7: AAGCGGU (DNA:RNA)
RNA: B5 RNA with G25A, C26A, U28C, G31U
DNA 1: CAATCTGAATTCCGGTCTCCC
DNA 2: TGGTGGCTACGACGGGATT
B8: AAAGAAG (DNA:RNA)
RNA: B1 RNA with U25A, U26A, C27A, C28G, A31G
DNA 1: CAATCTGAATTCCGGTCTCCC
DNA 2: TGGTGGCTACGACGGGATT
B9: GCGCUUC (DNA:RNA)
RNA: B5 RNA with U28C, G29U, G30U, G31C
DNA 1: CAATCTGAATTCCGGTCTCCC
DNA 2: TGGTGGCTACGACGGGATT
B10: GCUUGUG (DNA:RNA)
RNA: B5 RNA with G27U, G30U
DNA 1: CAATCTGAATTCCGGTCTCCC
DNA 2: TGGTGGCTACGACGGGATT
B11: GCUUCUG (DNA:RNA)
RNA: B5 RNA with G27U, G29C, G30U
DNA 1: CAATCTGAATTCCGGTCTCCC
DNA 2: TGGTGGCTACGACGGGATT
B12: GCUUCCG (DNA:RNA)
RNA: B5 RNA with G27U, G29C, G30C
DNA 1: CAATCTGAATTCCGGTCTCCC
DNA 2: TGGTGGCTACGACGGGATT
B13: CGUCCGC (DNA:RNA)
RNA: B5 RNA with G25C, C26G, G27U, U28C, G29C, G31C
DNA 1: CAATCTGAATTCCGGTCTCCC
DNA 2: TGGTGGCTACGACGGGATT
B14: GUCCCGC (DNA:RNA)
RNA: B1 RNA with U25G, A29C, A30G, A31C
DNA 1: CAATCTGAATTCCGGTCTCCC
DNA 2: TGGTGGCTACGACGGGATT
B15: ACUGUGU (DNA:RNA)
RNA: B5 RNA with G25A, G27U, U28G, G29U, G31U
DNA 1: CAATCTGAATTCCGGTCTCCC
DNA 2: TGGTGGCTACGACGGGATT
B16: ACCCUUU (DNA:RNA)
RNA: B1 RNA with U25A, U26C, A29U, A30U, A31U
DNA 1: CAATCTGAATTCCGGTCTCCC
DNA 2: TGGTGGCTACGACGGGATT
B17: GACAGCA (DNA:RNA)
RNA: B5 RNA with C26A, G27C, U28A, G30C, G31A
DNA 1: CAATCTGAATTCCGGTCTCCC
DNA 2: TGGTGGCTACGACGGGATT
B18: GUGAAUA (DNA:RNA)
RNA: B1 RNA with U25G, C27G, C28A, A30U
DNA 1: CAATCTGAATTCCGGTCTCCC
DNA 2: TGGTGGCTACGACGGGATT
B19: UGGGGAA (DNA:RNA)
RNA: B1 RNA with U26G, C27G, C28G, A29G
DNA 1: CAATCTGAATTCCGGTCTCCC
DNA 2: TGGTGGCTACGACGGGATT
B20: UGGUGGG (DNA:RNA)
RNA: B5 RNA with G25U, C26G
DNA 1: CAATCTGAATTCCGGTCTCCC
DNA 2: TGGTGGCTACGACGGGATT
B21: UGGGAGU (DNA:RNA)
RNA: B5 RNA with G25U, C26G, U28G, G29A, G31U
DNA 1: CAATCTGAATTCCGGTCTCCC
DNA 2: TGGTGGCTACGACGGGATT
B22: UGGGGAG (DNA:RNA)
RNA: B5 RNA with G25U, C26G, U28G, G30A
DNA 1: CAATCTGAATTCCGGTCTCCC
DNA 2: TGGTGGCTACGACGGGATT
B23: CUGGUGU (DNA:RNA)
RNA: B5 RNA with G25C, C26U, U28G, G29U, G31U
DNA 1: CAATCTGAATTCCGGTCTCCC
DNA 2: TGGTGGCTACGACGGGATT
B24: CUGGAAG (DNA:RNA)
RNA: B1 RNA with U25C, C27G, C28G, A31G
DNA 1: CAATCTGAATTCCGGTCTCCC
DNA 2: TGGTGGCTACGACGGGATT
B25: UGGAAGU (DNA:RNA)
RNA: B5 RNA with G25U, C26G, U28A, G29A, G31U
DNA 1: CAATCTGAATTCCGGTCTCCC
DNA 2: TGGTGGCTACGACGGGATT
B26: UGGAGUU (DNA:RNA)
RNA: B5 RNA with G25U, C26G, U28A, G30U, G31U
DNA 1: CAATCTGAATTCCGGTCTCCC
DNA 2: TGGTGGCTACGACGGGATT
B27: UGGGGUG (DNA:RNA)
RNA: B5 RNA with G25U, C26G, U28G, G30U
DNA 1: CAATCTGAATTCCGGTCTCCC
DNA 2: TGGTGGCTACGACGGGATT
B28: UGGGAAG (DNA:RNA)
RNA: B1 RNA with U26G, C27G, C28G, A31G
DNA 1: CAATCTGAATTCCGGTCTCCC
DNA 2: TGGTGGCTACGACGGGATT
B29: UGGGUGU (DNA:RNA)
RNA: B5 RNA with G25U, C26G, U28G, G29U, G31U
DNA 1: CAATCTGAATTCCGGTCTCCC
DNA 2: TGGTGGCTACGACGGGATT
B30: UGGUGUU (DNA:RNA)
RNA: B5 RNA with G25U, C26G, G30U, G31U
DNA 1: CAATCTGAATTCCGGTCTCCC
DNA 2: TGGTGGCTACGACGGGATT

What follows are binders tested against T1, RBFOX1 RRM (assay: EMSA; HiTS-Eq, 1 nM pool, 10 min; buffer printed only for the single-RNA assays: 10 mM Tris pH 7.5, 150 mM NaCl, 3.4 mM EDTA, 0.001% NP-40, 30 C). Conditions: tags: His6 N-terminal (pET28a); label: 5' 32P.
How it was run: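 These values rest on relative association constants, computed from read-count changes of each RNA species versus the control reaction and normalised to the cognate motif. Reads came from free RNA recovered by 8% native PAGE after purified RbFox RRM (wild type or mutant) at increasing concentrations was equilibrated for 10 min in 50 µL with 1 nM of a 5′-radiolabelled pool with 7 randomized nucleotides and DNA-annealed flanks.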

| Binder | binding signal |
| --- | --- |
| B1 | 0.00275 KA relative to UGCAUGU |
| B2 | 0.0146 KA relative to UGCAUGU |
| B3 | 0.0137 KA relative to UGCAUGU |
| B4 | 0.00398 KA relative to UGCAUGU |
| B5 | 0.0174 KA relative to UGCAUGU |
| B6 | 0.00981 KA relative to UGCAUGU |
| B7 | 0.00838 KA relative to UGCAUGU |
| B8 | 0.00539 KA relative to UGCAUGU |
| B9 | 0.0175 KA relative to UGCAUGU |
| B10 | 0.0418 KA relative to UGCAUGU |
| B11 | 0.0318 KA relative to UGCAUGU |
| B12 | 0.0121 KA relative to UGCAUGU |
| B13 | 0.00928 KA relative to UGCAUGU |
| B14 | 0.0018 KA relative to UGCAUGU |
| B15 | 0.016 KA relative to UGCAUGU |
| B16 | 0.00524 KA relative to UGCAUGU |
| B17 | 0.0143 KA relative to UGCAUGU |
| B18 | 0.00781 KA relative to UGCAUGU |
| B19 | 0.0174 KA relative to UGCAUGU |
| B20 | 0.0153 KA relative to UGCAUGU |
| B21 | 0.0357 KA relative to UGCAUGU |
| B22 | 0.0199 KA relative to UGCAUGU |
| B23 | 0.0254 KA relative to UGCAUGU |
| B24 | 0.0188 KA relative to UGCAUGU |
| B25 | 0.0205 KA relative to UGCAUGU |
| B26 | 0.0241 KA relative to UGCAUGU |
| B27 | 0.0422 KA relative to UGCAUGU |
| B28 | 0.0374 KA relative to UGCAUGU |
| B29 | 0.0478 KA relative to UGCAUGU |
| B30 | 0.0267 KA relative to UGCAUGU |
